Measured values: the supplement of paper PMC3334620
Whole data set: some 33,000 sequences, median “E-score (-0.5 to 0.5)” near -0.043, cut for the highest 2% near 0.37. This excerpt belongs to a sample that is enriched for the highest values.

Biological target: T1, Upc2 (UniProt Q12151)
T1 sequence: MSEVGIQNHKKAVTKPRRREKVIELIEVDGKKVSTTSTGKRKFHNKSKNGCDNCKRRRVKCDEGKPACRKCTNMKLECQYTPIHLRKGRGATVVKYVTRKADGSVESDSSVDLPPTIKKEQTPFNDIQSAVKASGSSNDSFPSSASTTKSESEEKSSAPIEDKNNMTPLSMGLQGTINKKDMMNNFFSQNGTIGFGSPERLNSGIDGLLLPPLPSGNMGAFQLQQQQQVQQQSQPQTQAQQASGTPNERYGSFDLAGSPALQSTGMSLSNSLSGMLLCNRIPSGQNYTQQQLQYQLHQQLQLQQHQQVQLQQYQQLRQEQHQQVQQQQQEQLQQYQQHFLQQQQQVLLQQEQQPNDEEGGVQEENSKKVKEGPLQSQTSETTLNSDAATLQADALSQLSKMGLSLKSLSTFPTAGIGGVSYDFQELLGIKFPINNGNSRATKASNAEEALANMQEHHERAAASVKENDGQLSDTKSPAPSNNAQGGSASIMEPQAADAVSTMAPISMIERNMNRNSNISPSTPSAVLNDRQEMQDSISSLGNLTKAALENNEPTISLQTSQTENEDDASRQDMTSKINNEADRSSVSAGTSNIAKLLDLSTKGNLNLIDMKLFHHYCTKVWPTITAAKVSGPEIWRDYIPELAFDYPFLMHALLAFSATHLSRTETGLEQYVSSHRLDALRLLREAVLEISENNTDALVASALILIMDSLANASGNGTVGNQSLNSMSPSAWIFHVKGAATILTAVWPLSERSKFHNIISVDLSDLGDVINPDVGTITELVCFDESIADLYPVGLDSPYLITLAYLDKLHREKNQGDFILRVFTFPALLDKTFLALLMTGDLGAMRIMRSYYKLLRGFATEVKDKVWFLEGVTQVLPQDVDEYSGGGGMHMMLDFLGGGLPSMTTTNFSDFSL
Assay: PBM E-score (8-mer binding enrichment) (E-score (-0.5 to 0.5)); higher = stronger / more preferred TF binding
Details: protein concentration: 200 nM; construct: GST-full length
Procedure: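 Universal 'all 10-mer' protein binding microarrays (Agilent AMADID 015681) probed with GST-tagged S. cerevisiae TFs (full-length or DBD) made by in vitro transcription/translation (PURExpress), about 100-200 nM. Bound TF was detected with fluorescent anti-GST. Each ungapped 8-mer (which stands for itself and its reverse complement) is scored by the PBM enrichment score (E-score), a modified Wilcoxon-Mann-Whitney statistic from -0.5 to +0.5, computed with the Universal PBM Analysis Suite. Scale: above 0.35 generally sequence-specific binding.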

Row | Sequence | PBM E-score
1 | ATAGGTCC | -0.132
2 | CAATACGA | 0.419
3 | ACATACGT | 0.239
4 | ACATACGC | 0.281
5 | CTTCGTCC | -0.316
6 | GCACAAAC | 0
7 | AGGGTGAC | -0.128
8 | AGCTATAC | 0.309
9 | ATTAGCCG | 0.0535
10 | ACGAGCTA | 0.394
11 | CAACGACA | 0.313
12 | GGTCTGCA | -0.156
13 | CCGTAACA | 0.22
14 | AGCTCGTC | 0.103
15 | CATATCAG | -0.165
16 | AACGAACC | 0.427
17 | CGCCTGTA | -0.0476
18 | CCGTCGTC | 0.0861
19 | ATCTGGTA | 0.044
20 | CCTACGAG | 0.341
21 | ATGGTACC | -0.257
22 | CCTCGTCG | 0.195
23 | AAACGGCA | 0.37
24 | ACAACGAG | 0.257
25 | CGTACGGA | 0.382

Row | Sequence | PBM E-score
26 | CACGAGCC | 0.0758
27 | CCGTAAAG | 0.395
28 | ATGTACGA | 0.472
29 | ACTATGAA | -0.0506
30 | AACGACAA | 0.402
31 | AAGGTGGA | -0.0852
32 | CACTGTGC | -0.118
33 | ATTACGAC | 0.348
34 | AACGCGTT | 0.248
35 | AGACGAAT | 0.0524
36 | CCGAGCTA | 0.0202
37 | GCCCCAGA | -0.09
38 | GGTACACC | 0.0641
39 | AATGTACG | 0.36
40 | AAGAGGCT | -0.257
41 | CATACGTA | 0.315
42 | CTAACGAG | 0.343
43 | CCATACGA | 0.473
44 | CCATGGAC | -0.201
45 | AACGAAAA | 0.368
46 | CAGTGCAC | -0.136
47 | CACGATCG | 0.125
48 | AACGATAA | 0.381
49 | GCTAACGA | 0.304
50 | CCACGAGC | -0.0694

Row | Sequence | PBM E-score
51 | ACGACGGA | 0.37
52 | GAGGTCAA | -0.0747
53 | TACGACAA | 0.46
54 | AGTACGCC | -0.0728
55 | ACCGCTTC | -0.203
56 | AGTTTAGA | -0.00847
57 | ACGAGTTA | 0.392
58 | TATCGCGA | 0.182
59 | GCGAACAA | 0.139
60 | AATTCGTC | 0.0116
61 | CCCTATAA | -0.00945
62 | AGGAACCC | 0.0161
63 | ATCGTTCA | 0.443
64 | ATGAGATG | -0.243
65 | ATTTCGTC | 0.0429
66 | AAATGAAC | 0.118
67 | CTCGCATA | 0.363
68 | AACGCGAA | 0.23
69 | TAATCGTA | 0.42
70 | ACTGTACA | 0.133
71 | ACGAGCTG | 0.36
72 | ATACGAAT | 0.459
73 | GCGTATTA | 0.0994
74 | TCTTGAAA | 0.0803
75 | AACGATTC | 0.393

Row | Sequence | PBM E-score
76 | CTTTATAC | 0.303
77 | GGTATACA | -0.0256
78 | AAGAACGG | 0.0306
79 | ACAGTAGA | -0.0149
80 | TGAACGCA | 0.189
81 | CGGTACCA | -0.0953
82 | AACTACCT | -0.152
83 | GGTTTAGA | -0.055
84 | CCTCAGTA | -0.0614
85 | ACGAGACC | 0.347
86 | GAACATCA | -0.0243
87 | CTTCACGC | 0.0017
88 | ATTTAACA | 0.0412
89 | GATGAGGA | -0.0777
90 | GCGTATCA | 0.182
91 | AGCGTTTA | 0.363
92 | AGACGACC | 0.132
93 | AGCTCGTG | 0.107
94 | CTCGAGCC | 0.135
95 | CGACTCTC | 0.179
96 | TAGCTAAA | 0.119
97 | ATACATGC | 0.169
98 | AACGACAG | 0.419
99 | CACGACGA | 0.126
100 | CGAACGCG | 0.185

Row | Sequence | PBM E-score
101 | CCTCGTCC | -0.3
102 | CCGAAAAA | 0.0605
103 | AACGAGTC | 0.414
104 | ACAAATTC | -0.0428
105 | GCCCCGCC | 0.112
106 | GACGACCA | 0.071
107 | GCAGTTTA | 0.0629
108 | ATCCAGCG | -0.0436
109 | CCAAACGG | 0.365
110 | GAGTAACC | 0.101
111 | AACGCTAG | -0.089
112 | CACGTACG | 0.346
113 | CGTTTAGC | 0.48
114 | AGTTTAAA | 0.11
115 | AGTAAACC | -0.0507
116 | AGTATACC | 0.124
117 | ATTTCTTC | -0.026
118 | AGTCTATC | -0.159
119 | ACTACGAA | 0.185
120 | GATACGAA | 0.454
121 | CCAAAACG | 0.114
122 | CGAAGCAC | -0.0203
123 | AGATGAAT | -0.206
124 | AGGAGGCG | -0.326
125 | GGGAACAA | 0.0652

Row | Sequence | PBM E-score
126 | ACTCTGGG | -0.181
127 | ACTCGTTC | 0.46
128 | GGCGTCCA | -0.398
129 | CGGTCGTA | 0.442
130 | CTGTACAA | 0.0214
131 | GGTTTGGA | -0.0119
132 | CACGAATC | 0.0313
133 | GTGTCGTA | 0.44
134 | CGGACGAG | -0.165
135 | GTTTCGTA | 0.446
136 | AGGTACGC | 0.163
137 | ATAGTACC | -0.084
138 | GAAACGGA | 0.199
139 | CCACCGTC | -0.227
140 | CGTACGTC | 0.338
141 | AGGGGCCA | -0.215
142 | AATCGTAG | 0.241
143 | TCGTACAA | 0.487
144 | CGTTTAAC | 0.473
145 | CGTCGATA | -0.028
146 | TGCAAGAA | -0.0985
147 | AATTATGC | 0.0912
148 | TAGAATGA | -0.263
149 | ATACGACC | 0.474
150 | CGCAAACG | 0.412

Row | Sequence | PBM E-score
151 | GAAACGAC | 0.423
152 | CGTACGTA | 0.364
153 | CGGGGTCA | 0.117
154 | ATCGGTTA | 0.333
155 | AGCAGACC | -0.0454
156 | CGTAAAAC | 0.389
157 | GACGATGC | -0.0158
158 | CGCCGTAA | 0.285
159 | GTATCGAA | 0.142
160 | AGGTGAAT | -0.0674
161 | AGAACAAA | 0.103
162 | AGACCCTG | -0.259
163 | ATATACGC | 0.387
164 | TCGTACCA | 0.476
165 | AAACGTGG | 0.255
166 | TAGTACGA | 0.401
167 | CGTACCGC | 0.416
168 | GGCGCAAC | 0.00488
169 | CAGTGCTA | -0.0362
170 | AAACGAAC | 0.471
171 | ATAGTTTC | -0.0466
172 | CACGACAG | 0.0499
